High-throughput results from PubChem.
LmPK inh – blocks Leishmania mexicana pyruvate kinase activity; Q27686; purified LmPK, Kinase-Glo ATP luminescence, 1 h; Potency, µM (highest dose often 57.5 µM), actives largely listed as inhibitors; actives 0.37% (n = 290,000)
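In 50 mM imidazole pH 7.2 with 7 mM MgCl2, LmPK (0.1 nM) turned over PEP (0.5 mM) and ADP (0.1 mM) for 1 h at room temperature. Luciferase read-out of ATP.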
RE007 growth inh – less growth of the S. pombe RE007 Vpr strain; S. pombe RE007 Vpr strain, BacTiter-Glo ATP luminescence, 24 h; Potency, µM (titrated, usually from 92.2 µM), actives largely listed as inhibitors; actives 0.21% (n = 360,000); AID 651644; active means well fitted falling curve with a large enough effect; inconclusive means small, poorly fitted or top-dose-only effect; inactive means no such curve, though single readings can be large or run the other way; further: nearly all actives have a fitted effect of over 50% in size
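Fission yeast strain RE007, carrying one chromosomally integrated HIV-1 vpr copy, was seeded at OD 0.01 in PMG+AL medium with 23 nL pinned compound. After 24 h at 30 °C and 99% humidity, viability was read by BacTiter-Glo luminescence.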
Cycloheximide cs – affects cycloheximide protein synthesis inhibition readout, counter-screen; actives 12% (n = 300,000); cell reporter, cycloheximide protein synthesis inhibition counterscreen; AID 2314; max response, %; in the data active means max response mostly above about 13%, no sharp cut-off; inactive means mostly below about 14%; further: read at 38.3 µM for the half of the compounds with a filed dose
Tb PYK inh – blocks Trypanosoma brucei pyruvate kinase | Q57TT1 | TbPYK enzyme, Kinase-Glo Plus ATP luminescence, 45 min | Potency, µM (titrated, usually from 76.8 µM), hits mostly inhibitors | actives 0.12% (n = 410,000) | AID 624173; further: nearly all actives have a fitted effect of over 50% in size
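Luminescent Kinase-Glo Plus end-point after 45 min room-temperature reaction of T. brucei pyruvate kinase started with 130 uM ADP (final). Buffer TEA 50 mM pH 7.2 with KCl, MgCl2, BSA, Tween-20; titration-based qHTS with fitted concentration-effect curves.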
Giardia FBPA inh – inhibitors of Giardia lamblia fructose-1,6-bisphosphate aldolase; Potency, µM (highest dose often 59.6 µM), usual class: inhibitors; purified Giardia FBPA; actives 0.71% (n = 290,000); further: nearly all actives have a fitted effect of over 55% in size
Target sequence (A8B2U2 whole entry, looked up): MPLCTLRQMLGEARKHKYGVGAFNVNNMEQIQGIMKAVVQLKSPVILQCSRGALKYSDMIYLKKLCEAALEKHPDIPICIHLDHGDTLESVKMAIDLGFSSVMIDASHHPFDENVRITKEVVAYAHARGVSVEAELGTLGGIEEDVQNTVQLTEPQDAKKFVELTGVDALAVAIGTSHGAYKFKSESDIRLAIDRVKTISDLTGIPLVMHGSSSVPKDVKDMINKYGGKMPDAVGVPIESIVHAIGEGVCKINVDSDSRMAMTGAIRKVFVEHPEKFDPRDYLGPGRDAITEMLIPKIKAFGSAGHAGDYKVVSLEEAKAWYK
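Giardia FBPA (40 nM reagent) was preincubated 10 min at RT with compound (up to 57.5 uM final), then substrate plus GAPDH/TPI/NAD/arsenate coupling system with diaphorase/resazurin was added; resorufin fluorescence (525/598 nm) was read after 20 min.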
Shiga inhibitor – blocks Shiga toxin action in Vero cells; Vero cells, Shiga toxin protein synthesis inhibition reporter; inhibition, % at 38.7 µM; actives 9.2% (n = 290,000); in the data active means inhibition mostly above about 28%, no sharp cut-off; inactive means mostly below about 43%
Each line names hits and unclear results; the compound was inactive in the other large screens. Shown is part of a subset that was picked to be rich in hits. Unless noted, the call rests on the fitted dose curve; in most records, active means well fitted curve in the direction sought with a large enough effect; inconclusive means small, poorly fitted or top-dose-only effect, or another doubt; inactive means no such curve, though single readings can be large; an effect the other way counts as inactive or inconclusive.

Cc1cc(C)cc(N(CC(=O)NCc2ccco2)C(=O)CCC(=O)Nc2ccccn2)c1	none
CN(C(=O)c1cc(-c2ccc3c(c2)OCO3)on1)c1ccccc1	Cycloheximide cs 33.7, Shiga inhibitor 95.0
CCOC(=O)c1cc2c(cn1)[nH]c1ccccc12	Cycloheximide cs 27, Shiga inhibitor 59
CCc1ccc(NC(=S)N(CCN2CCOCC2)Cc2ccccc2F)cc1	none
CC(=O)Nc1ccc(SCC(=O)O)cc1	none
CC(=O)Nc1cccc(NC(=O)Nc2ccc(C(C)=O)cc2)c1	none
CC1S/C(=N/N=C/c2cccc([N+](=O)[O-])c2)NC1=O (configuration not stated)	none
CCOC(=O)N1CCN(C(=O)CCCOc2ccccc2)CC1	Cycloheximide cs 29, Shiga inhibitor 113
O=C(c1ccc(Cl)c([N+](=O)[O-])c1)N1CCN(C(=O)c2ccco2)CC1	none
COc1cccc(CNC(=O)Cn2ncn3cccc3c2=O)c1OC	Cycloheximide cs 11, Shiga inhibitor 26
O=C(CSc1nc2ncccc2[nH]1)c1ccc(F)cc1	Cycloheximide cs 43
CCOc1ccc(Cc2nc(-c3nonc3N)no2)cc1OCC	none
COc1ccc(CCNC(=O)c2nonc2N)cc1	Cycloheximide cs 21, Shiga inhibitor 46
COc1ccccc1C(=O)NC(=S)N1CCc2ccccc21	none
CC(C)n1c(NCc2nc3ccccc3n2C)nc2ccccc21	none
COCCNC(=O)/C(C#N)=C/c1cccs1	Cycloheximide cs 14
Cc1ccc2c(c1)CCCN2CC(=O)N(C)c1c(N)n(Cc2ccccc2)c(=O)[nH]c1=O	none (no result: LmPK inh, Cycloheximide cs, Giardia FBPA inh, Shiga inhibitor)
C=C(C1=CCN(S(=O)C(C)(C)C)[C@@H]1CCO)c1ccccc1 (some centres not stated)	none (no result: LmPK inh, Cycloheximide cs, Giardia FBPA inh, Shiga inhibitor)
Fc1ccc(CSc2nc3ncccc3[nH]2)cc1	Cycloheximide cs 30, Shiga inhibitor 71
CC(C)[C@@H](CC(=O)N[C@@H]1CCCC[C@H]1C(=O)N[C@H](CC(=O)N[C@@H](CCC(=O)O)CC(=O)O)Cc1ccccc1)NC(=O)C[C@H](CO)NC(=O)[C@@H]1CCCC[C@H]1N	none (no result: LmPK inh, RE007 growth inh, Cycloheximide cs, Tb PYK inh, Shiga inhibitor)
CCN(CC)c1ccc(/C=C/c2nc3ccccc3s2)cc1	Cycloheximide cs 40, Shiga inhibitor 127 (no result: RE007 growth inh, Tb PYK inh)
Cc1cc(C(=O)N(C)C)sc1-c1ccccc1	RE007 growth inh inconclusive, Cycloheximide cs 63, Shiga inhibitor 71
CC1CC=CC2C1C(=O)N(Cc1ccccc1)C2c1ccc2ccccc2c1 (configuration not stated)	none (no result: LmPK inh, RE007 growth inh, Tb PYK inh)
COC(=O)c1ccc2cc(OC)c(OC)cc2c1	none (no result: LmPK inh, Cycloheximide cs, Giardia FBPA inh, Shiga inhibitor)
CCN(CC)c1ccc(NC(=O)c2ccc(Br)o2)cc1	Cycloheximide cs 42.6
CC1CCCN(C(=O)CSc2nc3ccccc3o2)C1 (configuration not stated)	Shiga inhibitor 61
Oc1ccc(-c2nc(-c3ccc(O)c(O)c3)cs2)cc1	Giardia FBPA inh inconclusive, Shiga inhibitor 94
O=C(Nc1ccc(C(=O)O)cc1)Nc1cccc2ccccc12	none
NC(=O)Cc1ccc(Nc2nnc(-c3ccccc3)c3ccccc23)cc1	Cycloheximide cs 10
C[C@@H]1CCCCO[C@@H](CN(C)S(=O)(=O)c2ccc(Cl)cc2)[C@@H](C)CN([C@H](C)CO)C(=O)c2cc(N(C)C)ccc2O1	none (no result: LmPK inh, Cycloheximide cs, Giardia FBPA inh, Shiga inhibitor)
COc1cccc(NC(=O)CSc2nc3cc(OC)c(OC)cc3c3nc(-c4ccccc4)nn23)c1	none (no result: LmPK inh, RE007 growth inh, Cycloheximide cs, Giardia FBPA inh, Shiga inhibitor)
O=C1N=C(N2CCCC2)S/C1=C\C=C\c1ccccc1	Cycloheximide cs 47, Shiga inhibitor 69
COc1cc(CN2CC(=O)N(c3cc(Cl)ccc3C)C2=S)cc(OC)c1OC	none
Cc1ccc(NC(=O)CSc2nc3ccccc3c3nc(CCn4c(C)nc5ccccc54)nn23)cc1F	none (no result: LmPK inh, RE007 growth inh, Cycloheximide cs, Giardia FBPA inh, Shiga inhibitor)
